Among the data in PubChem BioAssay are z-score values, retold here.

Calls of active or inactive are those of the source.

A short description of this test: forskolin-driven CRE-LacZ activity in PC12 – cell-based, CRE-LacZ reporter, forskolin-stimulated, primary screen (AID 1146).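 Further: PC12 cells with 6xCRE LacZ reporter stimulated by forskolin 10 µM; beta-galactosidase reporter signal reflecting CREB driven transcription.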 As to conditions: luminescence, 4.5 h, higher = more signal, called active from +8 up or from −8 down.
On to `COc1ccc([Si](C)(C)[C@@H]2[C@@H](CCO)O[C@]3(C(=O)N(Cc4ccc(NC(C)=O)cc4)c4ccccc43)[C@H]2C)cc1`, for which the z-score is -2.33 (inactive).

As to `CCCCC(=C=CC[C@H](O)c1ccccc1OCCO)C[C@H](O)COCc1ccccc1`, the z-score is 0.571 (inactive).

Regarding `COC(=O)[C@H]1COC(c2ccc(OCCCO)cc2)=N1`, the z-score was 0.697 (inactive).

On to `CC(C)C[C@@H]1NC(=O)[C@H]2C[C@@H](C(=O)NCCCCCCN(C)C)[C@@H](c3cccc(OCCO)c3)N2C1=O`, for which the z-score is -0.995 (inactive).

As for `O=C1O[C@@H](c2ccccc2)[C@@H](c2ccccc2)N2[C@@H](c3ccccc3OCCO)[C@]3(C(=O)Nc4ccc(C#CCCO)cc43)[C@@H](C(=O)O)[C@H]12`, the z-score was 1.6 (inactive).

On to `CC(C)NC(=O)[C@@]1(C)c2ccccc2C(=O)N(Cc2cc(F)cc(C(F)(F)F)c2)[C@H]1c1ccc(CO)cc1`, for which the z-score was -0.237 (inactive).

With `O=C1O[C@@H](c2ccccc2)[C@@H](c2ccccc2)N2[C@@H](c3ccc(OCCO)cc3)[C@]3(C(=O)Nc4ccccc43)[C@@H](C(=O)N3CCN(c4ncccn4)CC3)[C@H]12`, the z-score was 3.05 (inactive).

On to `CCc1cc2c(nc1CC)CCN(CCC(C)=NOC[C@@H](O)[C@H]1O[C@@H]3OC(C)(C)O[C@@H]3[C@H]1O)C2`, for which the z-score is 0.347 (inactive).

For `C=CC[C@@H]1C=C[C@H](ON=C(C)CCN2CCc3nc(CC)c(CC)cc3C2)[C@@H](CO)O1`, the z-score is 0.319 (inactive).

As to `CN(C)CCCNC(=O)[C@@H]1c2ccccc2C(=O)N(Cc2cc(F)cc(C(F)(F)F)c2)[C@H]1c1ccc(CO)cc1`, the z-score was 0.159 (inactive).
